Assay outcomes as filed in PubChem.
PLCg1 inh – inhibitors of human phospholipase C gamma1; actives 0.84% (n = 370,000); purified PLC-gamma1, fluorogenic substrate, fluorescence; P19174; AID 720700; inhibition, % at 12.2 µM; in the data active = inhibition above about 9.5%
PLCb3 inh – PLC-beta3 (human) inhibition, primary screen; AID 720704; inhibition, % at 12.2 µM; actives 0.18% (n = 370,000); Purified PLC-beta3, fluorogenic substrate, fluorescence; Q01970; in the data active = inhibition above about 11%;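 note: 0% = median of compound wells on plate and 100% = full blocker control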
ADAM10 inh – inhibitors of human ADAM10 | actives 0.62% (n = 370,000) | AID 720582 | inhibition, % at 7 µM | recombinant ADAM10, EDANS/DABCYL FRET peptide cleavage, 3 h;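 active = inhibition above a per-campaign cutoff equal to the mean of compounds falling between control-based bounds plus 3 SD, cut at about 20% in these data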;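 note: 0% = DMSO wells while the 100% control is not disclosed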
proKLK7 act – proKLK7 (human) activation, primary screen | actives 0.9% (n = 370,000) | purified proKLK7, EDANS-DABCYL substrate fluorescence; 100% is mature enzyme control, 0% vehicle | P49862 | activation, % at 7 µM;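 active = activation above the mean of all tested compounds plus 3 SD, computed per campaign excluding outliers beyond control limits, cut at about 13% in these data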
Target sequence (P49862 whole entry, looked up): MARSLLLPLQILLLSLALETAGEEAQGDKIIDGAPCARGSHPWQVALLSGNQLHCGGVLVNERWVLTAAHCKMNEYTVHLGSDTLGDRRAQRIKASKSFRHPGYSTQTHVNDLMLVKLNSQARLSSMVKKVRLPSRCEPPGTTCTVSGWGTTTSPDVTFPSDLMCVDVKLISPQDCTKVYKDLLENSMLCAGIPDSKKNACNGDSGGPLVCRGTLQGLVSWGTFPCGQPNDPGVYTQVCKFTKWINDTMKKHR
ADAM17 inh – inhibits human ADAM17 | P78536 | recombinant ADAM17, EDANS/DABCYL FRET peptide cleavage | inhibition, % at 6.95 µM | actives 0.83% (n = 370,000);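 active = inhibition above the mean of compounds lying between control limits plus 3 SD, set per campaign, cut at about 8.5% in these data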;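 note: 0% = DMSO-only wells as the low control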
ADAM10 counter – inhibits human ADAM10 in ADAM17 exosite counter-screen; shares compounds with ADAM17 inh; recombinant ADAM10, EDANS/DABCYL FRET peptide cleavage, 3 h; inhibition, % at 6.95 µM; actives 47% (n = 2,900);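 active = mean inhibition over the triplicate runs exceeds the activity threshold set in the earlier primary screen, cut at about 20% in these data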;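 note: 0% = DMSO wells and 100% = marimastat wells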
ADAM17 confirm – human ADAM17 inhibition, confirmation. recombinant ADAM17, EDANS/DABCYL QFRET peptide cleavage. shares compounds with ADAM17 inh. inhibition, % at 6.95 µM. actives 65% (n = 2,900). AID 743257;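 active = mean inhibition across replicates above the hit cutoff set in the primary screen, cut at about 8.5% in these data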;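 note: 0% = DMSO wells and 100% = marimastat wells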
* hit, by the source's call; i = inactive; nt = no result shown. Compounds with a hit are over-represented: about 2.9% of the library has one in this group of screens.

SMILES	PLCg1 inh	PLCb3 inh	ADAM10 inh	proKLK7 act	ADAM17 inh	ADAM10 counter	ADAM17 confirm
CCCCOC(=O)c1ccc(NC(=O)COC(=O)CN2C(=O)NC3(CCCC3)C2=O)cc1	1	-3	5	0	9.2*	21*	13*
O=C(c1ccc(NS(=O)(=O)c2cccc([N+](=O)[O-])c2)cc1)N1CCCCCC1	1	-3	-1	0	-5	nt	nt
Cc1ccc(C)c(NC(=O)CSc2nnc(-c3cc(C)[nH]n3)n2N)c1	7	-1	-4	-1	11*	-3	-2
COc1ccc(N2CCN(C(=O)CN(c3cccc(Br)c3)S(C)(=O)=O)CC2)cc1	8	8	8	0	14*	4	-1
CCOC(=O)[C@]12CCCCC/C=C\1N(Cc1ccc(OC)cc1)C(=O)[C@H]2CC(=O)NCC1CCCCC1	3	2	11	0	13*	9	5
O=C(O)c1cccnc1SCc1ccc([N+](=O)[O-])cc1	2	-4	11	1	0	nt	nt
COC(=O)/C=C1\Nc2ccc(Cl)cc2C(=O)NC1=O	-168	-213	i	6	-257	nt	nt
CCC(C)c1ccc(O)c(NC(=O)c2cncc(Br)c2)c1 (stereo not given)	5	1	19	-1	10*	14	9.8*
CCOc1ccc(N(CC(=O)Nc2cccc(C)c2)S(C)(=O)=O)cc1	8	3	9	-1	9.0*	0	2
CN(CCCOC(=O)CC1C=CCC1)C1CN(Cc2cn(Cc3ccccc3Cl)nn2)S(=O)(=O)C1 (stereo not given)	4	-4	-5	-1	-5	nt	nt
O=[N+]([O-])c1ccc(O)c(/C=N/n2cnnc2)c1	3	7	15	0	9.2*	11	5
Cc1ccc(NC(CC(=O)c2ccccc2)c2ccc(F)cc2)cc1 (stereo not given)	1	0	2	0	-2	nt	nt
COc1ccc2cc3cc(C(=O)NCCc4ccc(OC)c(OC)c4)oc3nc2c1	-54	-72	-490	-74	-99	nt	nt
COc1ccc(C(=O)Nc2ccc(S(=O)(=O)N3CCc4ccccc43)cc2)cc1	4	1	19	0	9.2*	21*	15*
Cc1ccc(S(=O)(=O)N2CC3(O)CN(C(=O)OC(C)C)N(C(=O)OC(C)C)CC3(OC(=O)NCc3ccco3)C2)cc1 (stereo not given)	1	0	1	0	0	nt	nt
Cc1ccc(C(C(=O)NC2CCCC2)N(Cc2cccs2)C(=O)CNC(=O)c2cccs2)o1 (stereo not given)	4	6	13	0	9.2*	-5	2
C[C@H](NC(=O)OCc1ccccc1)P(=O)(O)O	3	4	5	0	-3	nt	nt
C=CCOc1ccc(CNc2nn[nH]n2)cc1	4	2	17	0	9.1*	-15	-3
Cc1cccc(/C(N)=N/OC(=O)N2CCOCC2)c1	5	4	2	0	13*	14	12*
CCN1C(=O)[C@@H]2[C@@H](c3ccc(-c4cccc(Cl)c4)c(OC)c3)N3CCCC[C@@]3(C(=O)OC)[C@@H]2C1=O	6	5	13	0	9.9*	20*	16*
CC(C)CC1NC(=O)c2ccc(Cl)cc2-n2c1nc1cc(F)ccc1c2=O (stereo not given)	6	7	9	1	11*	21*	12*
CN1[C@@H](Cc2ccccc2)COc2cc(N3CCCC3)ccc2S1(=O)=O	-1	-2	5	0	2	nt	nt
CCn1c(=O)n(CC(=O)N2CCOCC2)c(=O)c2ccccc21	-5	-7	-22	0	-6	nt	nt
CCc1cccc(C)c1NC(=O)CCCSc1nc2ccccc2s1	9	3	12	0	5	nt	nt
Cc1cc(OCC(C)CN2CCC(C(O)(c3ccccc3)c3ccccc3)CC2)ccc1Br (stereo not given)	0	-5	7	1	2	nt	nt
SMILES	PLCg1 inh	PLCb3 inh	ADAM10 inh	proKLK7 act	ADAM17 inh	ADAM10 counter	ADAM17 confirm
CCOC(=O)[C@@H](C)N1[C@@H](C)[C@H](c2ccccc2)Oc2ccc(Cl)cc2S1(=O)=O	-2	2	-18	0	3	nt	nt
C[C@@H]1CN([C@@H](C)CN(C)C)C(=O)c2cc(NC(=O)Nc3ccccc3)ccc2O[C@@H](C)CCCCO[C@H]1CN(C)S(=O)(=O)c1ccc(F)cc1	2	8	19	nt	8	nt	nt
Cc1ccc(-n2nnnc2SCC(=O)Nc2ccccc2-c2ccccc2)cc1C	3	1	10	0	9.0*	26*	15*
CCc1c(-c2ccc(Cl)cc2)ncn1Cc1cccc(-c2ccccc2)c1	3	0	18	1	12*	1	6
CCOc1ccc(-c2c(C(=O)N/N=C/C3CC=CCC3)nnn2-c2nonc2N)cc1 (stereo not given)	1	-6	7	0	9.6*	4	7
Cc1cc2nc(CCN(Cc3cccnc3)C(=S)Nc3ccccc3)[nH]c2cc1C	2	-2	3	0	6	nt	nt
COc1cc(NC(=S)NCCC(c2ccccc2)c2ccccc2)c(OC)cc1Cl	0	2	9	-1	9.7*	25*	14*
CCOC(=O)C1=NOC(C(=O)NCc2ccccc2)(C(=O)c2ccc(OC)cc2)C1 (stereo not given)	-8	-11	-5	0	0	nt	nt
CCOc1ccc(/C=N/n2c(-c3n[nH]c4c3CCC4)n[nH]c2=S)cc1	1	0	0	1	-3	nt	nt
COc1ccc(OC)c(NC(=O)C2(C)CCN2CCOc2ccccc2)c1 (stereo not given)	-2	-1	-7	0	3	nt	nt
O=c1cc(O)c2ccc(O)cc2o1	-7	-13	-37	6	-11	nt	nt
Fc1ccc(NCc2nnc(SCc3ccccc3)o2)cc1	4	-5	5	0	-5	nt	nt
COc1ccc(CN(C(=O)c2nsc(Cl)c2Cl)C(C(=O)NC2CCCC2)c2ccc(C)cc2)cc1 (stereo not given)	2	4	13	-1	10*	14	14*
CCCN1C(=O)C(Cc2nc3ccccc3c(=O)n2-c2ccccc2)c2ccccc21 (stereo not given)	2	0	-5	0	0	nt	nt
